Measured values reported in article PMC11006913.
Substitutions are numbered along the chain they refer to.

What was measured:
Experiment in all cases: PBM; 200 nM protein, PBS
Settings in all cases: dsDNA, one strand shown
[1] = target: T1, NKX2-4 (Homo sapiens, UniProt Q9H2Z4 175-261, P217L)
T1 sequence: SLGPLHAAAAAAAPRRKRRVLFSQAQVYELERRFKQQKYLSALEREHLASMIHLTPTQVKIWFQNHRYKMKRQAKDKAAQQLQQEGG

[2] = target: T2, NKX2-4 (Homo sapiens, UniProt Q9H2Z4 175-261, T231S)
T2 sequence: T1 sequence with L43P, T57S

[3] = target: T3, NKX2-4 (Homo sapiens, UniProt Q9H2Z4 175-261)
T3 sequence: T1 sequence with L43P

[4] = target: MSX2 (Homo sapiens, UniProt P35548 130-214, R199I)
[5] = target: MSX2 (Homo sapiens, UniProt P35548 130-214)
[6] = target: T4, NKX2-4 (Homo sapiens, UniProt Q9H2Z4 175-261, R246Q)
T4 sequence: T1 sequence with L43P, R72Q

[7] = target: PROP1 (Homo sapiens, UniProt O75360 56-141)
[8] = target: PROP1 (Homo sapiens, UniProt O75360 56-141, R99H)
[9] = target: PROP1 (Homo sapiens, UniProt O75360 56-141, F88S)
[10] = target: MSX2 (Homo sapiens, UniProt P35548 130-214, F161Y)
[11] = target: T5, NKX2-6 (Homo sapiens, UniProt A6NCS4 118-204, R150C)
T5 sequence: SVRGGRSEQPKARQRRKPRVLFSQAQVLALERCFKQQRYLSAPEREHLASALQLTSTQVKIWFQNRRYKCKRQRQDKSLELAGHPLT

[12] = target: PRRX1 (Homo sapiens, UniProt P54821 80-166, F113S)
[13] = target: PRRX1 (Homo sapiens, UniProt P54821 80-166)
[14] = target: HOXB6 (Homo sapiens, UniProt P17509 132-218, K202E)
[15] = target: HOXB6 (Homo sapiens, UniProt P17509 132-218)
[16] = target: HOXC9 (Homo sapiens, UniProt P31274 178-260, K195R)
[17] = target: HOXC9 (Homo sapiens, UniProt P31274 178-260)
[18] = target: PITX2 (Homo sapiens, UniProt Q99697 72-157)
[19] = target: HOXC9 (Homo sapiens, UniProt P31274 178-260, R193K)
[20] = target: HOXC9 (Homo sapiens, UniProt P31274 178-260, R222W)
[21] = target: HOXC10 (Homo sapiens, UniProt Q9NYD6 254-340)
[22] = target: HOXC10 (Homo sapiens, UniProt Q9NYD6 254-340, K271E)
Sequence of HOXC10 (Homo sapiens, UniProt Q9NYD6 254-340, K271E) (Q9NYD6 254-340 K271E): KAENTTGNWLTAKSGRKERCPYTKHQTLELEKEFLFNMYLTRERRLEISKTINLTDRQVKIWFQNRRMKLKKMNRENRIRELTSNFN

Sequence of HOXC9 (Homo sapiens, UniProt P31274 178-260, K195R) (P31274 178-260 K195R): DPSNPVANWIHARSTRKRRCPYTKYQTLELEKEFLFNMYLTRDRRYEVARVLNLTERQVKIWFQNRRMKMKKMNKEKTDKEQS
Sequence of HOXC9 (Homo sapiens, UniProt P31274 178-260, R193K) (P31274 178-260 R193K): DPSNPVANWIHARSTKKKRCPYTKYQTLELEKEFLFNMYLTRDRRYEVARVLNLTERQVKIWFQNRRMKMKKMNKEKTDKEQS
Sequence of HOXB6 (Homo sapiens, UniProt P17509 132-218, K202E) (P17509 132-218 K202E): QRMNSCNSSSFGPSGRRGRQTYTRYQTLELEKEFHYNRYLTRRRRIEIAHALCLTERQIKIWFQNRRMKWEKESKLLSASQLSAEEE
Sequence of HOXC9 (Homo sapiens, UniProt P31274 178-260) (P31274 178-260): as the sequence (P31274 178-260 R193K) above, with K16R counted along it
Sequence of PRRX1 (Homo sapiens, UniProt P54821 80-166, F113S) (P54821 80-166 F113S): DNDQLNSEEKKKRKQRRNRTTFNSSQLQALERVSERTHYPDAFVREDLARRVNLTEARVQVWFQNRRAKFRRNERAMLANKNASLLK
Sequence of HOXC9 (Homo sapiens, UniProt P31274 178-260, R222W) (P31274 178-260 R222W): as the sequence (P31274 178-260 R193K) above, with K16R, R45W counted along it
Sequence of HOXC10 (Homo sapiens, UniProt Q9NYD6 254-340) (Q9NYD6 254-340): as the sequence (Q9NYD6 254-340 K271E) above, with E18K counted along it
Sequence of MSX2 (Homo sapiens, UniProt P35548 130-214, R199I) (P35548 130-214 R199I): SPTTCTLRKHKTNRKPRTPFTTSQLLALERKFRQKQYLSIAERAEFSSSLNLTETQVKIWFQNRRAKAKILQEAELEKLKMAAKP
Sequence of MSX2 (Homo sapiens, UniProt P35548 130-214, F161Y) (P35548 130-214 F161Y): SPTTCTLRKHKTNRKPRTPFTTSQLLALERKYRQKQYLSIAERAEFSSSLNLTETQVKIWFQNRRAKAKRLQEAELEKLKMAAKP
Sequence of HOXB6 (Homo sapiens, UniProt P17509 132-218) (P17509 132-218): as the sequence (P17509 132-218 K202E) above, with E71K counted along it
Sequence of PROP1 (Homo sapiens, UniProt O75360 56-141, F88S) (O75360 56-141 F88S): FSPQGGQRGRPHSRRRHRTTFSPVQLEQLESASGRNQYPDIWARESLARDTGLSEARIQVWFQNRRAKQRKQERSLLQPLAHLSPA
Sequence of MSX2 (Homo sapiens, UniProt P35548 130-214) (P35548 130-214): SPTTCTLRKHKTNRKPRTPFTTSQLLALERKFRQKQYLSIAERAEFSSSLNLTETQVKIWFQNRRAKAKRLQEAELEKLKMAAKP
Sequence of PROP1 (Homo sapiens, UniProt O75360 56-141) (O75360 56-141): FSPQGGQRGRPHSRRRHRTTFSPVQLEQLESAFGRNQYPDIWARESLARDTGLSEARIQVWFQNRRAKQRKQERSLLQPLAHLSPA
Sequence of PRRX1 (Homo sapiens, UniProt P54821 80-166) (P54821 80-166): as the sequence (P54821 80-166 F113S) above, with S34F counted along it
Sequence of PROP1 (Homo sapiens, UniProt O75360 56-141, R99H) (O75360 56-141 R99H): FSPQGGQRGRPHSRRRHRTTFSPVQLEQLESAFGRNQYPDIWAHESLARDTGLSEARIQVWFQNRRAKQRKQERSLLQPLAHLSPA

GACTGAGC
binding signal [1]: 9.79 upbm affinity estimate (log intensity, higher = more binding, comparable within an allelic series)
binding signal [2]: 9.84 upbm affinity estimate (log intensity, higher = more binding, comparable within an allelic series)
binding signal [3]: 9.65 upbm affinity estimate (log intensity, higher = more binding, comparable within an allelic series)
binding signal [4]: 9.57 upbm affinity estimate (log intensity, higher = more binding, comparable within an allelic series)
binding signal [5]: 9.48 upbm affinity estimate (log intensity, higher = more binding, comparable within an allelic series)
binding signal [6]: 9.92 upbm affinity estimate (log intensity, higher = more binding, comparable within an allelic series)
binding signal [7]: 6.86 upbm affinity estimate (log intensity, higher = more binding, comparable within an allelic series)
binding signal [8]: 6.74 upbm affinity estimate (log intensity, higher = more binding, comparable within an allelic series)
binding signal [9]: 6.66 upbm affinity estimate (log intensity, higher = more binding, comparable within an allelic series)
binding signal [10]: 9.49 upbm affinity estimate (log intensity, higher = more binding, comparable within an allelic series)

AGGCGGGC
binding signal [1]: 9.12 upbm affinity estimate (log intensity, higher = more binding, comparable within an allelic series)
binding signal [2]: 8.97 upbm affinity estimate (log intensity, higher = more binding, comparable within an allelic series)
binding signal [3]: 9.16 upbm affinity estimate (log intensity, higher = more binding, comparable within an allelic series)
binding signal [6]: 9.08 upbm affinity estimate (log intensity, higher = more binding, comparable within an allelic series)

AAACCCCC
binding signal [1]: 9.69 upbm affinity estimate (log intensity, higher = more binding, comparable within an allelic series)
binding signal [2]: 9.77 upbm affinity estimate (log intensity, higher = more binding, comparable within an allelic series)
binding signal [3]: 9.71 upbm affinity estimate (log intensity, higher = more binding, comparable within an allelic series)
binding signal [6]: 9.65 upbm affinity estimate (log intensity, higher = more binding, comparable within an allelic series)

GGTCCTCA
binding signal [1]: 11.5 upbm affinity estimate (log intensity, higher = more binding, comparable within an allelic series)
binding signal [2]: 11.9 upbm affinity estimate (log intensity, higher = more binding, comparable within an allelic series)
binding signal [3]: 11.5 upbm affinity estimate (log intensity, higher = more binding, comparable within an allelic series)

AGAGCACT
binding signal [1]: 12 upbm affinity estimate (log intensity, higher = more binding, comparable within an allelic series)
binding signal [2]: 12.3 upbm affinity estimate (log intensity, higher = more binding, comparable within an allelic series)
binding signal [3]: 11.9 upbm affinity estimate (log intensity, higher = more binding, comparable within an allelic series)
binding signal [6]: 12.3 upbm affinity estimate (log intensity, higher = more binding, comparable within an allelic series)

AAAGGCGG
binding signal [1]: 9.6 upbm affinity estimate (log intensity, higher = more binding, comparable within an allelic series)
binding signal [2]: 9.51 upbm affinity estimate (log intensity, higher = more binding, comparable within an allelic series)
binding signal [3]: 9.55 upbm affinity estimate (log intensity, higher = more binding, comparable within an allelic series)
binding signal [11]: 9.54 upbm affinity estimate (log intensity, higher = more binding, comparable within an allelic series)
binding signal [6]: 9.58 upbm affinity estimate (log intensity, higher = more binding, comparable within an allelic series)

CCCACTCA
binding signal [1]: 12.4 upbm affinity estimate (log intensity, higher = more binding, comparable within an allelic series)
binding signal [2]: 12.7 upbm affinity estimate (log intensity, higher = more binding, comparable within an allelic series)
binding signal [3]: 12.2 upbm affinity estimate (log intensity, higher = more binding, comparable within an allelic series)
binding signal [11]: 11.3 upbm affinity estimate (log intensity, higher = more binding, comparable within an allelic series)
binding signal [6]: 12.6 upbm affinity estimate (log intensity, higher = more binding, comparable within an allelic series)

ACTCAAGT
binding signal [1]: 12.4 upbm affinity estimate (log intensity, higher = more binding, comparable within an allelic series)
binding signal [2]: 12.9 upbm affinity estimate (log intensity, higher = more binding, comparable within an allelic series)
binding signal [3]: 12.3 upbm affinity estimate (log intensity, higher = more binding, comparable within an allelic series)
binding signal [11]: 11.4 upbm affinity estimate (log intensity, higher = more binding, comparable within an allelic series)
binding signal [6]: 12.9 upbm affinity estimate (log intensity, higher = more binding, comparable within an allelic series)

ACGAGTAT
binding signal [1]: 11.5 upbm affinity estimate (log intensity, higher = more binding, comparable within an allelic series)
binding signal [2]: 11.7 upbm affinity estimate (log intensity, higher = more binding, comparable within an allelic series)
binding signal [3]: 11.4 upbm affinity estimate (log intensity, higher = more binding, comparable within an allelic series)
binding signal [6]: 11.6 upbm affinity estimate (log intensity, higher = more binding, comparable within an allelic series)

CCCTCATA
binding signal [1]: 11.6 upbm affinity estimate (log intensity, higher = more binding, comparable within an allelic series)
binding signal [2]: 11.8 upbm affinity estimate (log intensity, higher = more binding, comparable within an allelic series)
binding signal [3]: 11.5 upbm affinity estimate (log intensity, higher = more binding, comparable within an allelic series)

CGAGCTAG
binding signal [1]: 9.46 upbm affinity estimate (log intensity, higher = more binding, comparable within an allelic series)
binding signal [2]: 9.32 upbm affinity estimate (log intensity, higher = more binding, comparable within an allelic series)
binding signal [12]: 9.63 upbm affinity estimate (log intensity, higher = more binding, comparable within an allelic series)
binding signal [3]: 9.31 upbm affinity estimate (log intensity, higher = more binding, comparable within an allelic series)
binding signal [6]: 9.21 upbm affinity estimate (log intensity, higher = more binding, comparable within an allelic series)
binding signal [13]: 9.54 upbm affinity estimate (log intensity, higher = more binding, comparable within an allelic series)

ACCATTGA
binding signal [1]: 11.3 upbm affinity estimate (log intensity, higher = more binding, comparable within an allelic series)
binding signal [2]: 11.5 upbm affinity estimate (log intensity, higher = more binding, comparable within an allelic series)
binding signal [3]: 11.3 upbm affinity estimate (log intensity, higher = more binding, comparable within an allelic series)
binding signal [14]: 9.55 upbm affinity estimate (log intensity, higher = more binding, comparable within an allelic series)
binding signal [6]: 11.5 upbm affinity estimate (log intensity, higher = more binding, comparable within an allelic series)
binding signal [15]: 10.2 upbm affinity estimate (log intensity, higher = more binding, comparable within an allelic series)

CGCGCCCG
binding signal [1]: 9.29 upbm affinity estimate (log intensity, higher = more binding, comparable within an allelic series)
binding signal [16]: 9.51 upbm affinity estimate (log intensity, higher = more binding, comparable within an allelic series)
binding signal [2]: 9.29 upbm affinity estimate (log intensity, higher = more binding, comparable within an allelic series)
binding signal [3]: 9.39 upbm affinity estimate (log intensity, higher = more binding, comparable within an allelic series)
binding signal [17]: 9.64 upbm affinity estimate (log intensity, higher = more binding, comparable within an allelic series)
binding signal [18]: 7.51 upbm affinity estimate (log intensity, higher = more binding, comparable within an allelic series)
binding signal [19]: 9.54 upbm affinity estimate (log intensity, higher = more binding, comparable within an allelic series)
binding signal [6]: 9.3 upbm affinity estimate (log intensity, higher = more binding, comparable within an allelic series)
binding signal [20]: 9.66 upbm affinity estimate (log intensity, higher = more binding, comparable within an allelic series)

AGCCTCAG
binding signal [1]: 9.76 upbm affinity estimate (log intensity, higher = more binding, comparable within an allelic series)
binding signal [2]: 9.76 upbm affinity estimate (log intensity, higher = more binding, comparable within an allelic series)
binding signal [21]: 10.1 upbm affinity estimate (log intensity, higher = more binding, comparable within an allelic series)
binding signal [3]: 9.79 upbm affinity estimate (log intensity, higher = more binding, comparable within an allelic series)
binding signal [22]: 10.1 upbm affinity estimate (log intensity, higher = more binding, comparable within an allelic series)
binding signal [6]: 9.76 upbm affinity estimate (log intensity, higher = more binding, comparable within an allelic series)
